Measurements from the supplement of paper PMC12282887.
± gives the standard deviation of the averaged measurements.

What was measured:
Assay in all cases: promoter activity interaction Z-score (Lux/OD deviation from empty-vector control); higher = stronger promoter induction by the compound
[1] = test system: E. coli BW25113 acrABp lux reporter
Procedure, shortened: (§1)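 Every compound was given at four 1:2 dilutions, in biological duplicates, to E. coli BW25113 carrying low-copy luxCDABE promoter reporters in wild-type or single-gene deletion backgrounds. Growth in 40 µl LB Lennox in 384-well plates at 37°C was followed by OD600 and luminescence readings every 30 min for 12 h, integrated over 0–8 h for wild type and 1–9 h for deletion strains, with wells below 10% of the median growth value excluded. Scores are Z-transformed residuals of growth-normalised luminescence fitted against a control.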

[2] = test system: E. coli BW25113 micFp lux reporter
Procedure, shortened: as §1

[3] = test system: E. coli BW25113 ompFp lux reporter
Procedure, shortened: as §1

[4] = test system: E. coli BW25113 robp lux reporter
Procedure, shortened: as §1

[5] = test system: E. coli BW25113 soxSp lux reporter
Procedure, shortened: as §1

[6] = test system: E. coli BW25113 tolCp lux reporter
Procedure, shortened: as §1

[7] = 17.3 µg/ml, genetic background: wild type
[8] = 17.3 µg/ml, genetic background: ΔmarA
[9] = 17.3 µg/ml, genetic background: Δrob
[10] = 17.3 µg/ml, genetic background: ΔsoxS
[11] = 34.5 µg/ml, genetic background: wild type
[12] = 34.5 µg/ml, genetic background: ΔmarA
[13] = 34.5 µg/ml, genetic background: Δrob
[14] = 34.5 µg/ml, genetic background: ΔsoxS
[15] = 69.1 µg/ml, genetic background: wild type
[16] = 69.1 µg/ml, genetic background: ΔmarA
[17] = 69.1 µg/ml, genetic background: Δrob
[18] = 69.1 µg/ml, genetic background: ΔsoxS
[19] = 138.1 µg/ml, genetic background: wild type
[20] = 138.1 µg/ml, genetic background: ΔmarA
[21] = 138.1 µg/ml, genetic background: Δrob
[22] = 138.1 µg/ml, genetic background: ΔsoxS

SMILES: O=C(O)c1ccccc1O [Salicylate]
- promoter activity interaction Z-score [1, 7]: -0.103 ± 0.014
- promoter activity interaction Z-score [1, 8]: -0.589 ± 0.63
- promoter activity interaction Z-score [1, 9]: -0.226 ± 0.24
- promoter activity interaction Z-score [1, 10]: -0.152 ± 0.11
- promoter activity interaction Z-score [1, 11]: -0.242 ± 0.057
- promoter activity interaction Z-score [1, 12]: -0.128 ± 0.11
- promoter activity interaction Z-score [1, 13]: -0.178 ± 0.057
- promoter activity interaction Z-score [1, 14]: -0.392 ± 0.55
- promoter activity interaction Z-score [1, 15]: -0.168 ± 0.043
- promoter activity interaction Z-score [1, 16]: -0.559 ± 0.22
- promoter activity interaction Z-score [1, 17]: -0.327 ± 0.03
- promoter activity interaction Z-score [1, 18]: -0.194 ± 0.22
- promoter activity interaction Z-score [1, 19]: 1.16 ± 0.76
- promoter activity interaction Z-score [1, 20]: 0.299 ± 0.12
- promoter activity interaction Z-score [1, 21]: 0.954 ± 0.4
- promoter activity interaction Z-score [1, 22]: 1.34 ± 0.39
- promoter activity interaction Z-score [2, 7]: 0.432 ± 0.15
- promoter activity interaction Z-score [2, 8]: -0.066 ± 0.12
- promoter activity interaction Z-score [2, 9]: 0.521 ± 0.42
- promoter activity interaction Z-score [2, 10]: 0.0126 ± 0.12
- promoter activity interaction Z-score [2, 11]: 0.534 ± 0.39
- promoter activity interaction Z-score [2, 12]: -0.0684 ± 0.18
- promoter activity interaction Z-score [2, 13]: 0.624 ± 0.05
- promoter activity interaction Z-score [2, 14]: 0.176 ± 0.22
- promoter activity interaction Z-score [2, 15]: 0.858 ± 0.46
- promoter activity interaction Z-score [2, 16]: 0.0541 ± 0.076
- promoter activity interaction Z-score [2, 17]: 1.4 ± 0.11
- promoter activity interaction Z-score [2, 18]: 0.648 ± 0.042
- promoter activity interaction Z-score [2, 19]: 3.02 ± 0.49
- promoter activity interaction Z-score [2, 20]: 0.477 ± 0.32
- promoter activity interaction Z-score [2, 21]: 4.91 ± 0.15
- promoter activity interaction Z-score [2, 22]: 3.15 ± 0.65
- promoter activity interaction Z-score [3, 7]: -0.258 ± 0.037
- promoter activity interaction Z-score [3, 8]: -0.336 ± 0.23
- promoter activity interaction Z-score [3, 9]: -0.349 ± 0.016
- promoter activity interaction Z-score [3, 10]: -0.27 ± 0.18
- promoter activity interaction Z-score [3, 11]: -0.259 ± 0.41
- promoter activity interaction Z-score [3, 12]: -0.439 ± 0.33
- promoter activity interaction Z-score [3, 13]: -0.523 ± 0.35
- promoter activity interaction Z-score [3, 14]: 0.344 ± 0.3
- promoter activity interaction Z-score [3, 15]: -0.272 ± 0.29
- promoter activity interaction Z-score [3, 16]: -0.133 ± 0.11
- promoter activity interaction Z-score [3, 17]: 0.0991 ± 0.22
- promoter activity interaction Z-score [3, 18]: 0.35 ± 0.33
- promoter activity interaction Z-score [3, 19]: 0.5 ± 0.64
- promoter activity interaction Z-score [3, 20]: -0.462 ± 0.05
- promoter activity interaction Z-score [3, 21]: 0.991 ± 0.12
- promoter activity interaction Z-score [3, 22]: 0.357 ± 1.6
- promoter activity interaction Z-score [4, 7]: 0.135 ± 0.21
- promoter activity interaction Z-score [4, 8]: -0.248 ± 0.33
- promoter activity interaction Z-score [4, 9]: -0.0314 ± 0.15
- promoter activity interaction Z-score [4, 10]: -0.476 ± 0.16
- promoter activity interaction Z-score [4, 11]: -0.293 ± 0.019
- promoter activity interaction Z-score [4, 12]: 0.052 ± 0.1
- promoter activity interaction Z-score [4, 13]: -0.218 ± 0.033
- promoter activity interaction Z-score [4, 14]: 0.365 ± 0.091
- promoter activity interaction Z-score [4, 15]: -0.0138 ± 0.24
- promoter activity interaction Z-score [4, 16]: -0.259 ± 0.74
- promoter activity interaction Z-score [4, 17]: 0.387 ± 0.029
- promoter activity interaction Z-score [4, 18]: -0.512 ± 0.077
- promoter activity interaction Z-score [4, 19]: -0.0563 ± 0.13
- promoter activity interaction Z-score [4, 20]: -0.611 ± 0.22
- promoter activity interaction Z-score [4, 21]: 0.693 ± 0.087
- promoter activity interaction Z-score [4, 22]: -0.616 ± 0.21
- promoter activity interaction Z-score [5, 7]: 0.0635 ± 0.14
- promoter activity interaction Z-score [5, 8]: -0.172 ± 0.0058
- promoter activity interaction Z-score [5, 9]: -0.0541 ± 0.36
- promoter activity interaction Z-score [5, 10]: -0.237 ± 0.017
- promoter activity interaction Z-score [5, 11]: -0.0796 ± 0.076
- promoter activity interaction Z-score [5, 12]: -0.219 ± 0.049
- promoter activity interaction Z-score [5, 13]: -0.0336 ± 0.1
- promoter activity interaction Z-score [5, 14]: -0.0124 ± 0.14
- promoter activity interaction Z-score [5, 15]: -0.0424 ± 0.045
- promoter activity interaction Z-score [5, 16]: -0.126 ± 0.076
- promoter activity interaction Z-score [5, 17]: 0.239 ± 0.18
- promoter activity interaction Z-score [5, 18]: 0.207 ± 0.22
- promoter activity interaction Z-score [5, 19]: 0.0689 ± 0.0036
- promoter activity interaction Z-score [5, 20]: 0.491 ± 0.041
- promoter activity interaction Z-score [5, 21]: 0.434 ± 0.012
- promoter activity interaction Z-score [5, 22]: 0.177 ± 0.4
- promoter activity interaction Z-score [6, 7]: -0.0562 ± 0.66
- promoter activity interaction Z-score [6, 8]: -0.946 ± 0.55
- promoter activity interaction Z-score [6, 9]: 0.0451 ± 0.3
- promoter activity interaction Z-score [6, 10]: 0.372 ± 0.27
- promoter activity interaction Z-score [6, 11]: -0.65 ± 0.46
- promoter activity interaction Z-score [6, 12]: -0.0216 ± 0.48
- promoter activity interaction Z-score [6, 13]: -0.226 ± 0.041
- promoter activity interaction Z-score [6, 14]: 0.227 ± 0.47
- promoter activity interaction Z-score [6, 15]: -0.276 ± 0.26
- promoter activity interaction Z-score [6, 16]: -0.251 ± 0.18
- promoter activity interaction Z-score [6, 17]: 0.839 ± 0.021
- promoter activity interaction Z-score [6, 18]: 0.668 ± 1.5
- promoter activity interaction Z-score [6, 19]: 2.05 ± 1
- promoter activity interaction Z-score [6, 20]: -0.89 ± 0.018
- promoter activity interaction Z-score [6, 21]: 1.38 ± 2
- promoter activity interaction Z-score [6, 22]: 0.806 ± 0.32
